Screening results (PubChem BioAssay)
This is one part of a sample in which hits are shown more often than they occur.
SF-1 inh – inhibitors of human nuclear receptor SF-1 | inhibition, % at 10 µM | CHO-K1 Gal4-SF-1 LBD luciferase reporter | AID 525 | 0.55% of 65,000 active | Q13285;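 active = inhibition above the mean inhibition of all tested compounds plus 3 SD, cut at about 48% in these data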
Target sequence (Q13285 whole entry, looked up, the tested form may be a part): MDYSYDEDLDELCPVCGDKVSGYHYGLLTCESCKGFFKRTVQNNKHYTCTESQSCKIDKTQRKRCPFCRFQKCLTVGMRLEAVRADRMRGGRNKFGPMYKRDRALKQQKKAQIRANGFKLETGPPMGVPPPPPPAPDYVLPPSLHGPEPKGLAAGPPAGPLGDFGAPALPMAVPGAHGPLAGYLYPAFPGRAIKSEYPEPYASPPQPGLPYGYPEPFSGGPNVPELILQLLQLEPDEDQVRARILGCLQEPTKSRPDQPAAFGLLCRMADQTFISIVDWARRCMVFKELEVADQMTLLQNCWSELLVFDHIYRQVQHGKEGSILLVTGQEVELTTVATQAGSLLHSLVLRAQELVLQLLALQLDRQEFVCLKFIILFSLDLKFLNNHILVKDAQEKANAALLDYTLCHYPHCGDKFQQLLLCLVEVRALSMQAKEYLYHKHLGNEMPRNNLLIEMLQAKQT
A number is an active result; 0 = inactive.

SMILES	SF-1 inh
CSc1nnnn1CCn1nnnc1SC	0
COc1cc2c(cc1OC)C(C)N(C(=O)C1COc3ccccc3O1)CC2 (stereo not drawn)	0
COc1ccc(-c2nc(CS(=O)CC(=O)N3CCCC3)c(C)o2)cc1 (stereo not drawn)	0
O=C(Nc1nc2cc3c(cc2s1)OCO3)C1=COCCO1	62
CCOc1ccccc1NC(=O)CSc1nc2cccnc2n1C	0
C=CCN1C(c2ccc(OCC)cc2)=CS/C1=C(\C#N)c1nnc2n1CCCCC2	0
Cn1cccc1CNC(=O)Nc1ccc(Cl)c(Cl)c1	0
COC(=O)c1ccc(NC(=O)c2ccc3c(c2)OCO3)cc1	0
Cc1cc(NS(=O)(=O)c2ccccc2)n(-c2ccccc2)n1	0
CC(C)Cc1cc(C(=O)N2CCN(c3ccc(F)cc3)CC2)no1	0
CC(C)CCn1c(Sc2nc3ccccc3s2)nc2c1c(=O)[nH]c(=O)n2C	0
COC(=O)Nc1ccc(OCc2ccccc2)cc1	0
O=C(O)c1cccc(COc2ccc(CO)cc2Cl)c1	94
Fc1ccc(-c2nnc(NC3=NCCCCC3)o2)cc1	62
Cc1cc(C(=O)OCC(=O)N2CCc3ccccc32)c(C)o1	0
COc1ccc(Cl)c(Cn2c(NCC(C)O)nc3c2c(=O)n(C)c(=O)n3C)c1 (stereo not drawn)	0
COc1ccc(CN(C(=O)c2ccccc2OC)C2CCS(=O)(=O)C2)cc1 (stereo not drawn)	0
O=C(Nc1sc2c(c1C(=O)O)CCCCC2)c1ccco1	0
COc1cccc(C(=O)Nc2ccc(NC(C)=O)cn2)c1	0
O=C(OC(C(=O)NCc1ccc2c(c1)OCO2)c1ccc(Cl)cc1)c1ccco1 (stereo not drawn)	0
COc1ccc(OC)c(NS(=O)(=O)c2ccc(N3CCCC3=O)cc2)c1	53
O=C1NCCCC1C(=O)NCCN1C(=O)CCC1=O (stereo not drawn)	0
Cc1cc(C)n2nnnc2c1C#N	0
COc1ccc(O)c(C(=O)CC(=O)c2ccc(F)cc2)c1	52
Cn1c(-c2ccccc2)cc2c3no[n+]([O-])c3ccc21	73
SMILES	SF-1 inh
CCCC(=O)Nc1ccc(NC(=O)c2cccc(OC)c2)nc1	0
COc1ccc(C2(CN(C(C)=O)C(C)=O)CCCC2)cc1OC	0
Cn1c(-c2ccc(Br)o2)nc2ccccc21	0
COc1ccccc1C(=O)Nc1ccc2c(c1)OCCO2	0
Cc1ccc2oc3c(c(=O)c2c1)C(c1cccc(O)c1)N(c1ccccn1)C3=O (stereo not drawn)	0
O=c1nc(N2CCOCC2)ccn1Cc1ccc(Br)cc1	0
COCCn1c(SCC(=O)c2ccccc2)nc2c(c1=O)SC(C)C2 (stereo not drawn)	0
COC(=O)CCc1c(C)nn(-c2ccccc2)c1C	0
O=C(Nc1nc2ccccc2s1)c1ccc(Cl)s1	0
O=S1(=O)C=C(Sc2nnc(-c3ccccc3)o2)c2ccccc21	66
O=C(CCNc1ccccc1)c1ccc2c(c1)OCO2	0
O=C(CNC(=O)c1ccccc1C(=O)O)c1ccccc1	0
COc1ccc(N2CCN(C(=O)c3ccc(S(=O)(=O)N4CCOCC4)cc3)CC2)cc1	0
CCOC(=O)C1=C(C)N(C)C(C)=C(C(=O)OCC)C1c1cccnc1	0
C=CCc1c(C)nc(SC)nc1Nc1ccc(C(C)=O)cc1	0
COc1cccc(NC(=O)C2CCCN(S(=O)(=O)c3cccc4cccnc34)C2)c1 (stereo not drawn)	0
Cc1cc(C)n2cc(CSc3nnnn3C)nc2n1	0
Cc1ccc(Nc2cc(C)nn2-c2nc(C)cc(=O)[nH]2)cc1	96.4
COC(=O)c1ccc2c(=O)n(CCN3CCOCC3)c(SCC(=O)c3ccccc3)nc2c1	0
CCn1c(SCC(=O)c2ccc(O)c(O)c2)nnc1-c1ccccc1OC	0
Nc1ncnc2c1ncn2C1CCC(CO)C(O)C1 (stereo not drawn)	0
C=CCOc1ccc2c(c1)c(S(=O)(=O)c1ccc(C)cc1)cn2COC	0
Cc1ccc(-c2nc(CS(=O)CC(=O)NCc3ccccn3)c(C)o2)cc1 (stereo not drawn)	0
COc1nc(C)nc2c1sc(=S)n2C	0
CS(=O)(=O)N1CCCC(C(=O)NCCN2CCC(Cc3ccccc3)CC2)C1 (stereo not drawn)	0
SMILES	SF-1 inh
O=C(NCCc1ccccc1)c1noc2c1CCCCC2	0
COC(=O)/C(=C1/Oc2cc(C)oc(=O)c2S1)C(F)(F)F	96.4
COc1ccc(NC(=O)NCCCN2CCN(c3cc(C)ccc3C)CC2)cc1	49
Cc1[nH]c2ccc(-c3nnc(SCC(=O)NCc4ccco4)n3Cc3ccccc3)cc2c1C	0
COc1ccc(CCC(=O)Nc2ccc(-c3noc(-c4ccc(OC)c(OC)c4)n3)cc2)cc1	0
Cn1ccc(C(=O)OCC(=O)c2ccccc2)n1	0
O=C(CCNS(=O)(=O)c1cccc2nonc12)NC1CCCc2ccccc21 (stereo not drawn)	0
Nc1nonc1C(=O)NCCNCc1cc(Br)ccc1OCc1ccc(F)cc1	57
Cc1cc(C)n(-c2cc(-n3nc(C)cc3C)ncn2)n1	0
CN(C)C=Nc1ncc2c([nH]c3ccccc32)c1C#N	0
Cc1c(C(=O)O)sc(=S)n1CCOc1ccccc1	0
CC1CCc2c(sc(NC(=O)c3noc4c3CCCC4)c2C(N)=O)C1 (stereo not drawn)	0
O=C(c1cnsn1)N1CCN(c2ccccn2)CC1	0
COc1ccc(OC)c(-n2nnnc2SCC(=O)Nc2ccc(C(=O)N3CCCCC3)cc2)c1	0
COc1ccc(/C=N\n2nnc3ccccc32)cc1	70
COc1ccccc1OC(=O)C1CC(=O)N(c2ccc(Cl)cc2)C1 (stereo not drawn)	0
COc1cc(C2C(C#N)=C(C)NC3=C2C(=O)c2ccccc23)cc(OC)c1OC (stereo not drawn)	82.5
CCCC(c1nnnn1CCOC)N1CCN(c2cccc(OC)c2)CC1 (stereo not drawn)	0
O=C(c1ccccc1)c1ccccc1C(=O)N1CCOCC1	0
Cn1cnnc1SCc1ccc(-c2ccc(Br)cc2)o1	0
CCCCOc1ccc(C(=O)O)cc1	0
COC(=O)N(C)CCCC1(C)C(=O)N(C)c2ccc(O)cc21 (stereo not drawn)	0
Cn1c(=O)c2c(nc(SCCN3CCOCC3)n2Cc2ccc(Cl)cc2)n(C)c1=O	0
COc1cccc2cc(NC(=O)C3CCCCC3)c(=O)oc12	0
CCNc1nc(N)c(C(=O)c2ccc(Cl)s2)s1	0
SMILES	SF-1 inh
COc1cccc(NC(=O)CN2CCN(c3ccccc3F)CC2)c1	0
COc1ccccc1C(=O)NCc1ccc2c(c1)OCO2	0
COc1ccccc1N(Cc1cc2cccc(C)c2[nH]c1=O)C(=O)C(C)C	0
COc1cccc(NC(=O)N2CCC(N3CCCCC3)CC2)c1	0
CCCS(=O)(=O)c1nnnn1-c1cccc(OC)c1	58.4
O=C(C1CCCN(S(=O)(=O)c2cnc[nH]2)C1)N1CCN(c2ccc(Cl)cc2)CC1 (stereo not drawn)	0
CCOC(=O)N1CCC(NC(=O)c2cnn3c(C(F)(F)F)cc(-c4cccc(OC)c4)nc23)CC1	0
c1cncc(-c2nnc(SCc3nc4ccccc4[nH]3)o2)c1	56.3
O=C(O)c1cccc(OCc2ccccc2Cl)c1	0
O=C(Nc1ccccc1)c1cccc(-c2nnc(-c3ccccc3)o2)c1	63
COC(=O)NCc1ccc(S(=O)(=O)N2CCOCC2)cc1	0
COc1ccccc1N1CCN(C(=O)c2ccc(S(=O)(=O)N3CCCC3)cc2)CC1	0
Clc1ccc(C2=Nn3c(nnc3-c3cccnc3)SC2)s1	0
